PubChem BioAssay AID720511 (Broad Institute, 2013)
Where “and” joins values, the source holds several entries; their conditions need not be identical. Identical values can stand only once. Out of some 350,000 compounds screened, about 1,300 (0.37%) were called active.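 Rule for the calls: active = mean added fluorescence quench of at least 8% versus neutral control, with both replicates also reaching 8%; inconclusive = only one of the mean or replicate conditions met; inactive = mean below 8% and not both replicates reaching 8%.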 Only a selection was taken, and actives are over-represented in it overall.

Experiment: F508del CFTR correction, initial screen, CFBE line, single point (AID 720511);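 note: cells transiently co-express mutant CFTR-F508del with the halide-sensitive YFP; corrector assay measuring rescue of mutant channel to the surface after 24 h compound exposure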
Conditions: CFBE cells, YFP halide quenching, at 7.58 µM, stronger effect = higher value, % fluorescence drop versus neutral controls, stimulated with forskolin plus potentiator P3

Activity (quench increase), inactive:
O=C(NCC1COc2ccccc2O1)C1(c2ccccc2)CCCC1 (stereo not drawn) 1.14%
Cn1cc(C2OC(=O)c3ccccc32)c2ccccc21 (stereo not drawn) 1.54%
C[C@@H]1CN([C@H](C)CO)C(=O)Cc2cc(NC(=O)NC3CCCCC3)ccc2O[C@H]1CN(C)S(C)(=O)=O 0.525% and 3.05%
CO[C@@H](CN(C)S(=O)(=O)c1ccccc1)[C@H](C)CN(Cc1ccccc1Cl)[C@H](C)CO -3.7%
CC(=O)Nc1ccc(S(=O)(=O)N(C)c2nc3ccccc3nc2Cl)cc1 2.1%
COc1ccc(/C=C2\CCc3ccccc3C2=O)c(OC)c1OC -2.36%
COc1ccc(/C=C2\N=C3CCCN3C2=O)cc1 -1.7%
COc1ccc(N2CCN(S(=O)(=O)c3ccc4c(c3)NC(=O)C(C)C(=O)N4)CC2)cc1 (stereo not drawn) 0.269%
O=C(C[C@H]1CC[C@H]2[C@@H](COC[C@@H](O)CN2C(=O)c2ccc3c(c2)OCO3)O1)NC1Cc2ccccc2C1 3.06%
Cc1ccc(S(=O)(=O)N[C@H]2CC[C@@H](CC(=O)N3CCc4ccccc4C3)O[C@H]2CO)cc1 -3.27%
COc1cc(OC)cc(C(=O)NC(C(=O)N2CCC2)C(C)C)c1 (stereo not drawn) 1.12%
O=S(=O)(NCc1ccc(Cl)cc1Cl)c1cccs1 0.403%
Cc1ccc2[nH]c(=O)c(CC(=O)O)c(-c3ccccc3)c2c1 -4.85%
CC1(C(=O)NCc2ccc(F)c(F)c2)Cc2c(-c3ccc4c(c3)OCO4)ccnc2O1 (stereo not drawn) 0.827%
O=C1Nc2ccccc2C1=NN=Cc1ccco1 -2.93%
C/C(=N\Nc1ccc(Cl)nn1)c1ccccc1O -2.03%
O=C(C1CCC1)N1CC(=O)N2[C@H](C1)[C@@H](c1ccc(-c3ccccc3F)cc1)[C@@H]2CO 1.31%
CCOc1ccc(NC(=O)c2ccc(NC(=O)COC(=O)c3ccc(NC(=O)CC#N)cc3)cc2)cc1 -1.21%
NC(=O)c1ncn([C@@H]2O[C@H](C(=O)O)[C@@H](O)[C@H]2O)n1 2.03%
CNC(=O)C[C@@H]1CC[C@@H]2[C@@H](COc3ccc(NC(=O)c4ccc5c(c4)OCO5)cc3C(=O)N2C)O1 0.442%
CCCC(=O)Nc1ccc2c(c1)OC[C@H](C)N(S(=O)(=O)c1cn(C)cn1)C[C@@H](C)[C@H](OC)CN(C)C2=O -4.43%
COc1ccc(NC(=O)C2(C)Cc3c(-c4cccc(NC(C)=O)c4)ccnc3O2)cc1OC (stereo not drawn) -0.498%
C[C@@H]1CCCCO[C@@H](CN(C)C(=O)Cc2ccccc2)[C@H](C)CN([C@@H](C)CO)C(=O)c2cc(NC(=O)Nc3ccc(F)cc3)ccc2O1 -1.42%
C[C@@H]1CN([C@H](C)CO)C(=O)c2cccc(NC(=O)Nc3ccccc3)c2O[C@@H]1CN(C)C(=O)NC1CCCCC1 -1.15%
COc1ccc(NC(=O)C2(C)Cc3c(-c4ccc(C(N)=O)cc4)ccnc3O2)cc1 (stereo not drawn) -0.667%
CC(=O)N(C)C[C@H]1Oc2ncc(C#Cc3ccccn3)cc2C(=O)N([C@H](C)CO)C[C@@H]1C 0.118%
C/C=C/c1ccc2c(c1)O[C@H](CN(C)C(=O)Nc1ccccc1)[C@H](C)CN([C@@H](C)CO)S2(=O)=O -0.894%
CCN(CC)CCCNC(=O)c1cc2c(=O)[nH]c3ccc(C)cc3c2s1 4.04%
C[C@@H]1CN([C@H](C)CO)C(=O)Cc2cc(NC(=O)Nc3ccccc3)ccc2O[C@@H]1CN(C)Cc1ccc(C(F)(F)F)cc1 0.116%
CN(C)CCN1CCN(c2cc(-c3cccc(Cl)c3)nc3ccnn23)CC1 -1.38%
CCS(=O)(=O)N1CCC2(CC1)CN[C@H](CO)c1c2c2ccc(OC)cc2n1C 0.371%
C/C=C/c1ccc2c(c1)O[C@@H](CN(C)C(=O)c1ccccn1)[C@H](C)CN([C@@H](C)CO)S2(=O)=O -2.18%
O=C(COC(=O)c1ccc(F)cc1)NCC1COc2ccccc2O1 (stereo not drawn) -0.696%
CCC(=O)N1CC2(CN(Cc3cccnc3)C2)c2c(n(C)c3cc(OC)ccc23)[C@@H]1CO -0.0075%
Cc1ccc(Cl)c(OCC(=O)N2CCc3ccccc3C2)c1 0.464%
O=C(c1ccccc1)N1CCN(c2cc(-c3ccccc3)nc3cc(-c4cccc(Cl)c4)nn23)CC1 -2.01%
COc1ccc(/C=N/N=C2/C(=O)Nc3ccccc32)cc1O -1.27%
C[C@H]1CCCCO[C@H](CN(C)Cc2ccccc2)[C@@H](C)CN([C@@H](C)CO)C(=O)c2cc(NC(=O)c3ccccc3)ccc2O1 -0.952%
Cc1ccc(NC(=O)CN(C)CC(=O)Nc2cccc(F)c2)cc1[N+](=O)[O-] 1.68%
C[C@H]1CN([C@@H](C)CO)C(=O)c2cccc(NS(=O)(=O)c3cccs3)c2O[C@H]1CN(C)Cc1ccc(C(=O)Nc2ccccc2N)cc1 0.531%
COc1ccc2c3c(n(C)c2c1)[C@H](CO)N(S(=O)(=O)c1ccc(C)cc1)CC31CN(C(=O)c2ccccn2)C1 1.98%
Cn1c(Nc2cccc(Cl)c2)nc2ccccc21 0.14%
O=C(c1ccccn1)N1CC[C@@H]2[C@H]1c1cc(-c3ccccc3)ccc1N[C@@H]2CO -1.72%
COc1cccc(NC(=O)COc2cc(C)cc3oc(=O)cc(C)c23)c1 2.8%
CCCNC(=O)[C@@H]1[C@@H](CO)[C@@H]2Cn3c(ccc(C4=CCCCC4)c3=O)[C@H]1N2CCC 0.001%
CC(=O)Nc1cccc(-c2ccnc3c2CC(C)(C(=O)NCc2ccco2)O3)c1 (stereo not drawn) 7.38%
CC(C)NC(=O)Nc1ccc2c(c1)C(=O)N([C@H](C)CO)C[C@H](C)[C@H](CN(C)C(=O)CCC(F)(F)F)OCCCC[C@H](C)O2 0.243%
CCOC(=O)N1CCN(S(=O)(=O)c2ccc(Br)cc2)CC1 -1.86%
C[C@@H]1CN([C@H](C)CO)C(=O)c2cccc(NC(=O)Nc3cccc4ccccc34)c2O[C@@H]1CN(C)C(=O)Nc1ccc(F)cc1 1.61%
COc1ccc(CN(C)C[C@@H]2OCCCC[C@@H](C)Oc3ccc(NC(=O)Nc4ccc(OC)cc4)cc3C(=O)N([C@@H](C)CO)C[C@@H]2C)cc1 -0.139%
COc1ccc(NC(=O)C/C(C)=N/NC(=O)c2cnccn2)cc1Cl 0.245%
COc1ccc(-c2c(C)cc3oc(=O)cc(-c4ccccc4)c3c2C)cc1C=O 0.386%
O=C(C1CCCC1)N1CC(=O)N2[C@H](C1)[C@@H](c1ccc(-c3ccccc3F)cc1)[C@@H]2CO -2.35%
Cc1ccc(S(=O)(=O)N2C[C@H](O)COC[C@H]3O[C@H](CC(=O)N[C@H]4CCN(Cc5ccccc5)C4)CC[C@@H]32)cc1 0.736%
CO[C@H]1CN(C)C(=O)c2ccc(NS(=O)(=O)c3ccccc3C)cc2OC[C@H](C)NC[C@H]1C -0.483%
Nc1c(Cl)cc(S(N)(=O)=O)cc1S(N)(=O)=O -0.405%
CO[C@H]1CN(C)C(=O)c2ccc(NC(=O)c3cccc(F)c3)cc2OC[C@H](C)N(CC2CC2)C[C@@H]1C -0.247%

Activity (quench increase), active:
O=S(=O)(Cc1ccc(Cl)cc1Cl)c1ccc(Cl)cc1 12.1%
CCCC(=O)Nc1nc2ccc(NC(=O)c3c(F)c(F)c(OC)c(F)c3F)cc2s1 13.3%
COc1ccc(-c2c(C)cc3oc(=O)cc(-c4ccccc4)c3c2C)cc1OC 9.4%
Cc1cccc(C(=O)OCC(=O)NC(C)C2CC3CCC2C3)c1O (stereo not drawn) 25.6%
O=C(NCCC1CCCCN1S(=O)(=O)c1cccs1)C(=O)Nc1ccc(F)cc1F (stereo not drawn) 8.8%
COc1ccc(OC)c(/C(C)=N\NC(=O)c2cc3cc(Cl)ccc3n2C)c1 14.1%
COc1cccc(-c2cnc3c(NC(C)=O)cc(-c4cc(F)ccc4OC)cn23)c1 9.31%
O=C(C1CC1)N1CC(=O)N2[C@H](CO)[C@@H](c3ccc(-c4ccccc4F)cc3)[C@@H]2C1 11.5%
C[C@H]1CN([C@@H](C)CO)C(=O)c2cccc(NC(=O)Nc3ccc(C(F)(F)F)cc3)c2O[C@H]1CN(C)C(=O)NC1CCCCC1 8.85%
CC(=O)Nc1ccc(Nc2c3ccccc3nc3ccccc23)cc1 10.8%
Cc1cc(C)c(/C=C2\C(=O)Nc3ccccc32)[nH]1 10.3%
O=C(c1[nH]ncc1-c1ccc(Cl)cc1)C1CO1 (stereo not drawn) 9.82%
COc1cc(OC)cc(C(=O)N[C@H](C(=O)Nc2nc3ccccc3[nH]2)C(C)C)c1 13.5%
Cc1c(CCC(=O)O)c(=O)oc2c(C)c(OCc3ccccc3Cl)ccc12 9.04%
CC1(C(=O)NCc2ccco2)Cc2c(-c3ccc4c(c3)OCO4)ccnc2O1 (stereo not drawn) 8.09%
Cc1nnc(NC(=O)CSc2nccn2-c2cccc(C)c2C)s1 8.52%
